The whole screen tested about 340,000 compounds, of which about 1,000 (0.29%) were called active. A selection follows. Potency and affinity values are given separately. Values without a mark were called inactive. Rule as the data show it: inconclusive = inhibition above about 27% without an active follow-up result; inactive = below that.

The assay is described as follows: NS1A inhibition, H1N1 influenza, cell based functional assay (AID 504329). The following applies: percent inhibition, at 12.5 µM, hits give high values.
In the case of `CCCOc1ccc(CNC(=O)C2CCN(c3nnc(N4CCCC4=O)s3)CC2)cc1`, the inhibition – broadly, the drop in the measured response relative to a control, in per cent – was -2.57%.

In the case of `Cc1ccccc1NC(=O)c1c(Cl)nc(C)c(Cl)c1C`, the inhibition is -3.05%.

Regarding `O=C(NCc1ccncc1)C1CCC(=O)N(CCc2ccc(Cl)cc2)C1` (configuration not stated), the inhibition was -3.67%.

Consider `COc1ccc(C(=O)N/N=C/c2cc(Br)ccc2O)cc1OC`, for which the inhibition was -6.16%.

In the case of `O=C(N/N=C/c1cc([N+](=O)[O-])ccc1O)c1ccncc1`, the inhibition was -34.5%.

On to `COc1ccc(Br)cc1/C=N/NC(=O)C(c1ccncc1)N1CCOCC1` (configuration not stated), for which the inhibition is 2.7%.

As to `Cc1ccc(C(=O)N/N=C\c2cc3c(cc2Br)OCO3)cn1`, the inhibition is -7.88%.

`O=C(NCC1CCCO1)C(=O)N/N=C/c1cccc(Cl)c1` (configuration not stated): the inhibition is 1.01%.

Take `O=C(CNC(=O)c1ccncc1)N/N=C/c1cc(Br)ccc1O`: the inhibition is 2.02%.

In the case of `Cc1ccc(/C=N/NC(=O)C(c2ccncc2)N2CCOCC2)cc1` (configuration not stated), the inhibition is 3.83%.

With `O=C(NCC1CCCO1)C(=O)N/N=C/c1ccc(O)c(Cl)c1` (configuration not stated), the inhibition was 11.2%.

For `COC(=O)c1ccc(N2CCN(C)CC2)c(NC(=O)COc2cccc(C)c2)c1`, the inhibition is 8.25%.

For `CC12CCC(=O)N1C(C(=O)Nc1ccccc1N1CCOCC1)CS2` (configuration not stated), the inhibition is 1.95%.

Consider `O=C(CCCC(=O)Nc1ccc(Br)cc1)N/N=C/c1ccccc1`, for which the inhibition is -7.56%.

Regarding `CNC(=S)NN=C(C)CCCC(C)=NNC(=S)NC`, the inhibition is -24.1%.

In the case of `O=C1c2cccc([N+](=O)[O-])c2C(=O)N1C1CCCCC1`, the inhibition was -11.8%.

Take `CN1CCN(C(=O)CNC(=O)C23CC4CC(CC(C4)C2)C3)CC1`: the inhibition is -0.78%.

As for `O=C(N/N=C/c1cccnc1)c1cccc(Cl)c1`, the inhibition is -19.1%.

In the case of `O=C(N/N=C/c1cc(Cl)ccc1O)c1ccc(Br)cc1`, the inhibition was -2.86%.

With `O=C(N/N=C/c1ccc(Cl)cc1Cl)c1ccncc1`, the inhibition was -7.47%.

Consider `O=C(N/N=C/c1coc2ccc(Cl)cc2c1=O)c1ccncc1`, for which the inhibition was 2.11%.

As for `COc1ccc(/C=C(\NC(=O)c2ccco2)C(=O)N2CCOCC2)cc1`, the inhibition was 10.3%.

`CCN(CC)Cc1cc(C(C)(C)C)cc(N2CCOCC2)c1O`: the inhibition is 3.29%.

Regarding `CCc1cc(=O)[nH]c(SCCc2ccccc2)n1`, the inhibition is 1.92%.

Regarding `O=C(NC1CCCC1)C1CCCN1C(=O)Nc1ccccc1` (configuration not stated), the inhibition was 7.61%.

As for `CCOc1cccc(-c2c(C(=O)N/N=C(\C)c3cccnc3)nnn2-c2nonc2N)c1`, the inhibition is -0.26%.

Turning to `CCOc1cccc(-c2c(C(=O)N/N=C(\C)c3ccncc3)nnn2-c2nonc2N)c1`, the inhibition is 0.12%.

Consider `N=C1c2ccccc2CN1NC(=O)c1ccc(Br)o1`, for which the inhibition was -1.62%.

For the compound `Cc1ccc(Nc2c([N+](=O)[O-])ccc3nonc23)c(C)c1`, the inhibition was 24.2%.

As to `O=[N+]([O-])c1cccc(Nc2c([N+](=O)[O-])ccc3nonc23)c1`, the inhibition was 11.8%.

For the compound `COc1ccccc1CNC(=O)CSC1=NCCS1`, the inhibition is -11.3%.

As to `CSc1ccccc1OCc1cc(C(=O)NCCN2CCCC(O)C2)no1` (configuration not stated), the inhibition is 14.2%.

Regarding `CC(NC(=O)COC(=O)C12CC3CC(CC(Br)(C3)C1)C2)c1ccccc1` (configuration not stated), the inhibition is 4.11%.

With `O=C(N/N=C/c1cccc2ccccc12)c1cccnc1`, the inhibition is -1.84%.

Consider `Cc1ccc(C(=O)N/N=C/c2c(O)ccc3ccccc23)cn1`, for which the inhibition is -7.55%.

For `O=C(NN=Cc1c(O)ccc2ccccc12)c1ccc2c(c1)OCO2`, the inhibition is 3.47%.

As for `O=C(N/N=C/c1c(O)ccc2ccccc12)c1ccc(Br)o1`, the inhibition is -3.25%.

For the compound `CCOc1ccc2ccccc2c1/C=N/NC(=O)c1ccncc1`, the inhibition is -4.1%.

In the case of `O=C(N/N=C/c1c(O)ccc2ccccc12)c1cccc(C(F)(F)F)c1`, the inhibition is 5.26%.

Regarding `O=C(N/N=C\c1c(O)ccc2ccccc12)c1ccc(O)cc1`, the inhibition was 3.55%.

On to `O=C(N/N=C\c1c(O)ccc2ccccc12)c1cncc(Br)c1`, for which the inhibition was -2.66%.

Consider `COc1ccc(-c2nnnn2-c2ccc(F)cc2F)cc1`, for which the inhibition was -3.82%.

As to `COP(=O)(OC)C1(O)C(=O)Nc2ccc(Br)cc21` (configuration not stated), the inhibition is -4.97%.

Consider `Nc1c(C(=O)NCc2ccc3c(c2)OCO3)nnn1Cc1ccc(Br)cc1`, for which the inhibition is 1.55%.

Take `N#CC(Cc1ccccc1)(Cc1ccccc1)C(=O)NN`: the inhibition is -3.45%.

Take `COC1CCCCC1NS(=O)(=O)c1ccccc1` (configuration not stated): the inhibition is 1.39%.

Consider `CC(C)C(=O)NC(c1ccco1)c1ccc2cccnc2c1O` (configuration not stated), for which the inhibition was 23.1%.

Regarding `CCCCC(=O)NC(c1cccc([N+](=O)[O-])c1)c1ccc2cccnc2c1O` (configuration not stated), the inhibition was 17.2%.

As to `COc1ccc(C(NC(C)=O)c2ccc3cccnc3c2O)c(OC)c1` (configuration not stated), the inhibition is 20.8%.

As to `CC(=O)NC(c1ccc2ccccc2c1)c1ccc2cccnc2c1O` (configuration not stated), the inhibition is 23.8%.

For the compound `CC(C)C(=O)NC(c1cccc([N+](=O)[O-])c1)c1ccc2cccnc2c1O` (configuration not stated), the inhibition is 17.9%.

Turning to `CC(=O)NC(c1ccc(C(C)C)cc1)c1ccc2cccnc2c1O` (configuration not stated), the inhibition was -6.08%.

For the compound `C=CCNC(=O)c1onc(CSc2ccc(F)cc2)c1C(=O)NCC=C`, the inhibition was 8.73%.

As for `CCOCCc1nnc(NC(=O)C2CC(=O)N(c3ccc(OCC)cc3)C2)s1` (configuration not stated), the inhibition was -1.86%.

Take `C[C@@H]1CC[C@@]2(O[C@H](CCO)C[C@H](O)[C@H]2O)O1`: the inhibition is -1.57%.

As to `CCCSc1nc(-c2ccccc2)cc(C(F)(F)F)c1C#N`, the inhibition was -2.3%.

Turning to `COc1ccc(N2CCN(C(=O)Cc3ncc(C(F)(F)F)cc3Cl)CC2)cc1`, the inhibition was -8.89%.

As for `O=C(O)c1ccc(NS(=O)(=O)c2ccc3c(c2)C2C=CCC2C(c2ccccc2F)N3)cc1` (configuration not stated), the inhibition is 18.1%.

For the compound `COc1ccc(NS(=O)(=O)c2ccc3c(c2)[C@H]2C=CC[C@H]2[C@@H](c2ccc(C(=O)O)cc2)N3)cc1`, the inhibition is 24.1%.

As for `Cn1nnnc1SCC(=O)N1CCc2ccccc21`, the inhibition is -9.92%.

As for `O=C1/C(=C/c2ccncc2)N2CCC1CC2`, the inhibition is -8.83%.

For the compound `CC(C)CC(=O)Nc1nnc(SCC(=O)NCC2CCCO2)s1` (configuration not stated), the inhibition was -4.89%.

Source of the values: PubChem BioAssay AID504329 (Southern Research Specialized Biocontainment Screening …, 2011).
